The whole screen tested about 5,500 compounds, of which about 2,000 (36%) were called active. About 18% were inconclusive and are not listed. No stated cut-off is given here; in the data, active means normalized growth mostly below about 0.91 (no sharp cut-off); inconclusive means no clear call, values can overlap the other calls; inactive means mostly above about 0.92. The list shows a part of the results.
Test: chemical genetic growth profiling, strain panel (AID 1159580);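 further: tested at 20 µM; growth read once vehicle control cultures reached saturation at 30 °C; 1 = growth at the plate median or of vehicle wells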
Conditions: S. cerevisiae deletion strains, growth OD
[1] = locus YHR030C, strain SLT2, stronger effect = lower value

Measured: normalized growth

O=P1(NCCCl)OCCCN1CCCl (configuration not stated)
inactive: locus YAL021C, strain ccr4, stronger effect = lower value 0.964 | locus YAL026C, strain drs2, stronger effect = lower value 0.991 | locus YAL030W, strain snc1, stronger effect = lower value 0.992 | locus YBL061C, strain skt5, stronger effect = lower value 0.993 | locus YBR009C, strain hhf1, stronger effect = lower value 1.01 | locus YBR023C, strain chs3, stronger effect = lower value 0.987 | locus YBR171W, strain sec66, stronger effect = lower value 0.98 | locus YBR231C, strain swc5, stronger effect = lower value 1 | locus YBR279W, strain paf1, stronger effect = lower value 0.997 | locus YCL011C, strain gbp2, stronger effect = lower value 0.975 | locus YCL016C, strain dcc1, stronger effect = lower value 0.992 | locus YCL061C, strain MRC1, stronger effect = lower value 0.987 | locus YCL069W, strain vba3, stronger effect = lower value 0.989 | locus YCR088W, strain abp1, stronger effect = lower value 0.971 | locus YDL005C, strain med2, stronger effect = lower value 0.995 | locus YDL040C, strain nat1, stronger effect = lower value 0.987 | locus YDR001C, strain nth1, stronger effect = lower value 0.985 | locus YDR069C, strain doa4, stronger effect = lower value 0.995 | locus YDR137W, strain rgp1, stronger effect = lower value 0.988 | locus YDR159W, strain sac3, stronger effect = lower value 0.982 | locus YDR195W, strain ref2 0.985 | locus YDR297W, strain sur2, stronger effect = lower value 0.99 | locus YDR334W, strain swr1, stronger effect = lower value 0.969 | locus YDR335W, strain msn5, stronger effect = lower value 0.976 | locus YDR392W, strain spt3, stronger effect = lower value 1.01 | locus YEL003W, strain gim4, stronger effect = lower value 0.983 | locus YEL037C, strain rad23, stronger effect = lower value 0.95 | locus YEL061C, strain CIN8 (second series), stronger effect = lower value 0.977 | locus YER015W, strain faa2, stronger effect = lower value 0.99 | locus YER016W, strain bim1, stronger effect = lower value 0.986 | locus YER111C, strain swi4, stronger effect = lower value 1 | locus YER155C, strain BEM2 (second series), stronger effect = lower value 1.01 | locus YFR010W, strain ubp6, stronger effect = lower value 0.96 | locus YGL167C, strain pmr1, stronger effect = lower value 0.992 | locus YGL173C, strain kem1, stronger effect = lower value 0.984 | locus YGL227W, strain vid30, stronger effect = lower value 0.993 | locus YGL240W, strain doc1, stronger effect = lower value 1.02 | locus YGL253W, strain hxk2, stronger effect = lower value 0.986 | locus YHR013C, strain ard1, stronger effect = lower value 0.996 | locus YHR027C, strain rpn1, stronger effect = lower value 0.981 | [1] 0.967 | locus YHR079C, strain IRE1, stronger effect = lower value 0.971 | locus YHR142W, strain chs7, stronger effect = lower value 0.943 | locus YJL092W, strain hpr5, stronger effect = lower value 0.975 | locus YJL095W, strain BCK1 (second series), stronger effect = lower value 0.995 | locus YJL095W, strain BCK1, stronger effect = lower value 0.989 | locus YJL115W, strain asf1, stronger effect = lower value 0.971 | locus YJL129C, strain trk1, stronger effect = lower value 0.97 | locus YJL154C, strain vps35, stronger effect = lower value 0.992 | locus YJL164C, strain tpk1, stronger effect = lower value 0.979 | locus YJL166W, strain qcr8, stronger effect = lower value 0.998 | locus YJL187C, strain SWE1, stronger effect = lower value 0.99 | locus YJR066W, strain TOR1, stronger effect = lower value 0.921 | locus YKL160W, strain elf1, stronger effect = lower value 0.986 | locus YKR026C, strain gcn3, stronger effect = lower value 0.971 | locus YKR091W, strain srl3, stronger effect = lower value 0.99 | locus YLL001W, strain dnm1, stronger effect = lower value 0.968 | locus YLL026W, stronger effect = lower value 1 | locus YLL041C, strain sdh2, stronger effect = lower value 0.987 | locus YLR027C, strain aat2, stronger effect = lower value 0.988 | locus YLR113W, strain HOG1, stronger effect = lower value 1 | locus YLR221C, strain rsa3, stronger effect = lower value 0.981 | locus YLR258W, strain gsy2, stronger effect = lower value 0.996 | locus YLR262C, strain YPT6 (second series), stronger effect = lower value 1.01 | locus YLR320W, strain mms22, stronger effect = lower value 1.01 | locus YLR342W, strain FKS1, stronger effect = lower value 0.99 | locus YLR357W, strain rsc2, stronger effect = lower value 0.991 | locus YLR370C, strain arc18, stronger effect = lower value 0.986 | locus YLR384C, strain iki3, stronger effect = lower value 0.981 | locus YML120C, strain ndi1, stronger effect = lower value 0.968 | locus YMR058W, strain fet3, stronger effect = lower value 0.982 | locus YMR125W, strain sto1, stronger effect = lower value 0.992 | locus YMR129W, stronger effect = lower value 0.983 | locus YMR205C, strain PFK2, stronger effect = lower value 1.01 | locus YMR231W, strain pep5, stronger effect = lower value 0.992 | locus YNL071W, strain lat1, stronger effect = lower value 0.996 | locus YNL183C, strain NPR1, stronger effect = lower value 0.93 | locus YNL209W, strain ssb2, stronger effect = lower value 0.991 | locus YNL248C, strain rpa49, stronger effect = lower value 0.946 | locus YNL322C, strain KRE1 (second series), stronger effect = lower value 0.986 | locus YNR049C, strain mso1, stronger effect = lower value 0.985 | locus YOR001W, strain rrp6, stronger effect = lower value 0.973 | locus YOR070C, strain gyp1, stronger effect = lower value 0.993 | locus YOR080W, strain dia2, stronger effect = lower value 0.987 | locus YOR083W, strain WHI5, stronger effect = lower value 0.981 | locus YOR106W, strain vam3, stronger effect = lower value 0.982 | locus YOR231W, strain MKK1, stronger effect = lower value 0.968 | locus YOR265W, strain rbl2, stronger effect = lower value 0.99 | locus YOR270C, strain vph1, stronger effect = lower value 0.922 | locus YOR290C, strain snf2, stronger effect = lower value 0.994 | locus YPL051W, strain arl3, stronger effect = lower value 0.999 | locus YPL078C, strain atp4, stronger effect = lower value 0.978 | locus YPL106C, strain sse1, stronger effect = lower value 0.997 | locus YPL240C, strain hsp82, stronger effect = lower value 0.986 | locus YPL256C, strain CLN2, stronger effect = lower value 0.95

Cc1ccc(-c2nn[nH]n2)cc1Cl
inactive: locus YAL013W, strain DEP1, stronger effect = lower value 0.965 | locus YBR229C, strain ROT2, stronger effect = lower value 0.963 | locus YDL101C, strain DUN1, stronger effect = lower value 0.985 | locus YDL134C, strain PPH21, stronger effect = lower value 0.997 | locus YDR150W, strain NUM1, stronger effect = lower value 0.935 | locus YEL061C, strain CIN8, stronger effect = lower value 0.983 | locus YGR078C, strain PAC10, stronger effect = lower value 0.967 | locus YGR229C, strain SMI1, stronger effect = lower value 0.984 | [1] 1 | locus YHR087W, strain rtc3, stronger effect = lower value 0.975 | locus YJR043C, strain POL32, stronger effect = lower value 0.932 | locus YJR075W, strain HOC1, stronger effect = lower value 0.966 | locus YLR039C, strain RIC1, stronger effect = lower value 1 | locus YLR058C, strain SHM2 (second series), stronger effect = lower value 0.962 | locus YLR085C, strain ARP6, stronger effect = lower value 1 | locus YLR262C, strain YPT6, stronger effect = lower value 1 | locus YML094W, strain GIM5, stronger effect = lower value 1 | locus YMR219W, strain ESC1, stronger effect = lower value 0.97 | locus YMR263W, strain SAP30, stronger effect = lower value 0.933 | locus YNL153C, strain GIM3, stronger effect = lower value 0.969 | locus YNL298W, strain CLA4 (second series), stronger effect = lower value 1.02 | locus YNL322C, strain KRE1, stronger effect = lower value 0.947 | locus YNR030W, strain Alg12, stronger effect = lower value 1 | locus YOL006C, strain TOP1, stronger effect = lower value 1.07 | locus YPL055C, strain LGE1, stronger effect = lower value 0.944 | locus YPL241C, strain CIN2, stronger effect = lower value 1.12 | locus YPR135W, strain CTF4, stronger effect = lower value 1.03

From PubChem BioAssay AID1159580 (chemical genetic matrix, 2015)
